From PubChem BioAssay AID651900 (Broad Institute, 2012)
This is one part of the list. Calls of active or inactive are those of the source. How the calls were made is not given here.

Test: NIH3T3 cell viability loss – plate reader, cherry-pick, two tests, cytotoxicity control, dose response (AID 651900)
Conditions: activity: test 2 concentration series, at 26 µM; series mostly up to 26 µM

| Structure (SMILES) | outcome | activity [%] |
| --- | --- | --- |
| COCCNC(=O)C[C@H]1CC[C@@H]2[C@H](COc3ccc(NC(=O)Nc4cccc(F)c4)cc3C(=O)N2C)O1 | inactive |  |
| O=c1[nH]c(N2CCN(Cc3ccc4c(c3)OCO4)CC2)nc2c1CCCC2 | inactive | 6.08 |
| Cc1nc2nc(SCC(=O)NCc3ccco3)nn2c(C)c1Cc1ccccc1 | inactive | -7.64 |
| CN1c2ccc(-c3ccccc3)cc2[C@H]2[C@H](CCN2C(=O)Cc2ccccn2)[C@H]1CO | inactive |  |
| CCC(CO)Oc1cc(NC(=O)c2cccc(F)c2)c2ncn(C(C)C)c2c1 (centres undefined) | inactive |  |
| CC(=O)O[C@]1(C(C)=O)CC[C@H]2[C@@H]3C=C(C)C4=CC(=O)CC[C@]4(C)[C@H]3CC[C@@]21C | inactive | -6.83 |
